The panel holds about 83,000 compounds, 20% with a hit somewhere; the sample as a whole holds those more often.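 Cells were grown in 96-well plates and exposed to the test compound at a single concentration for 48 hours; results are reported as percent growth, with values below 10 considered active.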 The source made the active and inactive calls.
Test system: OVCAR-3 ovarian
Assay: NCI-60 one-dose screen, 48 h (100 = growth as untreated, 0 = no growth, -100 = all killed)
Conditions: 10 µM unless noted

| Structure (SMILES) | growth |
| --- | --- |
| COc1ccc2c(c1)OC13Oc4cc(OC)ccc4C=C1CCCCC3=C2 | 108% (inactive) |
| C/C(=N/Nc1nc2ccccc2n1C)c1ccccn1 | 10.3% (inactive) |
| Cc1nc2sc(C(=O)Nc3cccc4ccccc34)c(N)c2cc1C(C)O (centres undefined) | 3.11% (active) |
| N#Cc1c(-c2ccc(F)cc2)c(C#N)c2c(C#N)c(N)nn2c1N | 98.7% (inactive) |
| CCOc1ccc(C2N(c3cc(OC)c(OC)c(OC)c3)C(=O)C2(F)F)cc1 (centres undefined) | 7.25% (active) |
| CCOc1ccccc1C(=O)/C=C/c1cc2ccccc2[nH]c1=O | -30.7% (active) |
| Cc1ccc(C2=N[C@H]3CCC[C@@H]3N(c3ccccc3)C(C(Cl)Cl)=N2)cc1 | 103% (inactive) |
| COc1cc(/C=C/CO)cc(OC)c1O[C@@H]1O[C@H](CO)[C@@H](O)[C@H](O)[C@H]1O | 108% (inactive) |
| COc1ccc(C(=S)c2cc(OC)c(OC)c(OC)c2)cc1OC(=O)CCl | 8.17% (active) |
| O=C1CCC23OC(c4ccccc4N12)C(O)C(O)C3O (centres undefined) | 96.3% (inactive) |
| COc1cc(/C=C/C(=O)c2cccs2)ccc1OCc1ccc(Cl)nc1 | 67.9% (inactive) |
| O=c1c2ccccc2oc2ccc(OCCCCCN3CCCCCC3)cc12 | 87.1% (inactive) |
| C=C1C(=O)O[C@H]2[C@H]1CC/C(COC(=O)NCC(=O)Nc1ccc(OC)c(C(N)=O)c1O)=C\CC[C@@]1(C)O[C@@H]21 | 25.7% (inactive) |
| COc1ccc(-c2[nH]c3ccccc3c2C=C(C#N)C#N)cc1 | -6.19% (active) |
| COC(=O)/C=C/c1cc(OC(C)=O)c2c(c1)C(C(=O)OC)C(c1ccc(OC(C)=O)c(OC(C)=O)c1)O2 (centres undefined) | 3.01% (active) |
| Nc1cc(N)c(S(=O)(=O)O)cc1N=Nc1cc([N+](=O)[O-])ccc1O | 113% (inactive) |
| CC1CCN(CCCCCOc2ccc3oc4ccccc4c(=O)c3c2)CC1 | 87.6% (inactive) |
| CCOC(=O)C1=C(C)n2nc(CC#N)c(C#N)c2NC1c1ccc(Cl)cc1 (centres undefined) | 89.3% (inactive) |
| Cc1cccc(C)c1NCc1nnc(-c2ccco2)o1 | 94.8% (inactive) |

| Structure (SMILES) | growth |
| --- | --- |
| COC(=O)/C=C1\SC(=Nc2cccc(Cl)c2)N(CCc2c[nH]c3ccccc23)C1=O | 33.3% (inactive) |
| COc1ccc(C(C)c2cc(OC)c(OC)c(OC)c2)cc1 (centres undefined) | -14.1% (active) |
| CCO/C=N/S(=O)(=O)c1cc2c(cc1Cl)NC=NS2(=O)=O | 105% (inactive) |
| COc1ccc([C@H]2[C@@H](F)C(=O)N2c2cc(OC)c(OC)c(OC)c2)cc1F | -4.18% (active) |
| O=C(CN1N=C(c2ccc(F)cc2)CCC1=O)Nc1nccs1 | 113% (inactive) |
| Nc1cc(N)nc(SCC(=O)O)n1 | 111% (inactive) |
| CCOC(=O)NCCc1nc2c([nH]1)c(=O)n(C)c(=O)n2C | 113% (inactive) |
| CC1(c2ccccc2Cl)NC(=O)NC1=O (centres undefined) | 106% (inactive) |
| C=C1C(=O)O[C@H]2[C@H]1CC/C(COC(=O)n1ccnc1)=C\CC[C@@]1(C)O[C@@H]21 | 57% (inactive) |
| COc1ccccc1-c1ccc2nc(NC(=O)Nc3cc(C(F)(F)F)cc(C(F)(F)F)c3)sc2c1 | 8% (active) |
| O=C1NC(SCc2ccc(F)cc2)=N/C1=C/c1cccc(OCc2ccc(Cl)cc2)c1 | 18.1% (inactive) |
| O=C(CCc1nnc2sc(OCc3ccccc3)nn12)c1nc2ccc([N+](=O)[O-])cc2[nH]1 | 96.4% (inactive) |
| Nc1c(C(=O)Nc2ccccn2)sc2nc3c(cc12)CCCC3 | 23.9% (inactive) |
| Cc1nnc(/N=C2\NC(=O)/C(=C/c3ccsc3)S2)s1 | 93.3% (inactive) |
| Cc1cc(Nc2nc(SCc3ccc(C(=O)Nc4ccc(F)cc4N)cc3)nn3cccc23)n[nH]1 | 11.4% (inactive) |
| Oc1c(CCl)cc(Cl)cc1Cc1cc(Cl)cc(Cc2cc(Cl)cc(CCl)c2O)c1O | 19.2% (inactive) |
| COc1ccc(C2N(c3cc(OC)c(OC)c(OC)c3)C(=O)C2(F)F)cc1F (centres undefined) | 17.6% (inactive) |
| COc1cc2c(cc1OC)C(Sc1ccc(Cl)cc1)c1c(nc(N)c(C#N)c1N)O2 (centres undefined) | -69.6% (active) |

Test system: HS 578T breast
Assay: as above
Conditions: 10 µM unless noted

| Structure (SMILES) | growth |
| --- | --- |
| COc1ccc2c(c1)OC13Oc4cc(OC)ccc4C=C1CCCCC3=C2 | 99.4% (inactive) |
| C/C(=N/Nc1nc2ccccc2n1C)c1ccccn1 | 44.5% (inactive) |
| Cc1nc2sc(C(=O)Nc3cccc4ccccc34)c(N)c2cc1C(C)O (centres undefined) | 32.3% (inactive) |
| N#Cc1c(-c2ccc(F)cc2)c(C#N)c2c(C#N)c(N)nn2c1N | 98% (inactive) |
| CCOc1ccc(C2N(c3cc(OC)c(OC)c(OC)c3)C(=O)C2(F)F)cc1 (centres undefined) | 37.4% (inactive) |
| CCOc1ccccc1C(=O)/C=C/c1cc2ccccc2[nH]c1=O | 60.1% (inactive) |
| Cc1ccc(C2=N[C@H]3CCC[C@@H]3N(c3ccccc3)C(C(Cl)Cl)=N2)cc1 | 100% (inactive) |
| COc1cc(/C=C/CO)cc(OC)c1O[C@@H]1O[C@H](CO)[C@@H](O)[C@H](O)[C@H]1O | 96.4% (inactive) |
| COc1ccc(C(=S)c2cc(OC)c(OC)c(OC)c2)cc1OC(=O)CCl | 37.8% (inactive) |
| O=C1CCC23OC(c4ccccc4N12)C(O)C(O)C3O (centres undefined) | 105% (inactive) |
| COc1cc(/C=C/C(=O)c2cccs2)ccc1OCc1ccc(Cl)nc1 | 104% (inactive) |
| O=c1c2ccccc2oc2ccc(OCCCCCN3CCCCCC3)cc12 | 88.8% (inactive) |
| C=C1C(=O)O[C@H]2[C@H]1CC/C(COC(=O)NCC(=O)Nc1ccc(OC)c(C(N)=O)c1O)=C\CC[C@@]1(C)O[C@@H]21 | 89.3% (inactive) |
| COc1ccc(-c2[nH]c3ccccc3c2C=C(C#N)C#N)cc1 | 16.4% (inactive) |
| COC(=O)/C=C/c1cc(OC(C)=O)c2c(c1)C(C(=O)OC)C(c1ccc(OC(C)=O)c(OC(C)=O)c1)O2 (centres undefined) | 41.1% (inactive) |
| Nc1cc(N)c(S(=O)(=O)O)cc1N=Nc1cc([N+](=O)[O-])ccc1O | 103% (inactive) |
| CC1CCN(CCCCCOc2ccc3oc4ccccc4c(=O)c3c2)CC1 | 70.3% (inactive) |
| CCOC(=O)C1=C(C)n2nc(CC#N)c(C#N)c2NC1c1ccc(Cl)cc1 (centres undefined) | 106% (inactive) |
| Cc1cccc(C)c1NCc1nnc(-c2ccco2)o1 | 91.5% (inactive) |

| Structure (SMILES) | growth |
| --- | --- |
| COC(=O)/C=C1\SC(=Nc2cccc(Cl)c2)N(CCc2c[nH]c3ccccc23)C1=O | 67.4% (inactive) |
| COc1ccc(C(C)c2cc(OC)c(OC)c(OC)c2)cc1 (centres undefined) | 37.5% (inactive) |
| CCO/C=N/S(=O)(=O)c1cc2c(cc1Cl)NC=NS2(=O)=O | 101% (inactive) |
| COc1ccc([C@H]2[C@@H](F)C(=O)N2c2cc(OC)c(OC)c(OC)c2)cc1F | 25.5% (inactive) |
| O=C(CN1N=C(c2ccc(F)cc2)CCC1=O)Nc1nccs1 | 100% (inactive) |
| Nc1cc(N)nc(SCC(=O)O)n1 | 99.6% (inactive) |
| CCOC(=O)NCCc1nc2c([nH]1)c(=O)n(C)c(=O)n2C | 104% (inactive) |
| CC1(c2ccccc2Cl)NC(=O)NC1=O (centres undefined) | 99.7% (inactive) |
| C=C1C(=O)O[C@H]2[C@H]1CC/C(COC(=O)n1ccnc1)=C\CC[C@@]1(C)O[C@@H]21 | 99.2% (inactive) |
| COc1ccccc1-c1ccc2nc(NC(=O)Nc3cc(C(F)(F)F)cc(C(F)(F)F)c3)sc2c1 | -0.697% (active) |
| O=C1NC(SCc2ccc(F)cc2)=N/C1=C/c1cccc(OCc2ccc(Cl)cc2)c1 | 29.6% (inactive) |
| O=C(CCc1nnc2sc(OCc3ccccc3)nn12)c1nc2ccc([N+](=O)[O-])cc2[nH]1 | 88.2% (inactive) |
| Nc1c(C(=O)Nc2ccccn2)sc2nc3c(cc12)CCCC3 | 39.7% (inactive) |
| Cc1nnc(/N=C2\NC(=O)/C(=C/c3ccsc3)S2)s1 | 96.4% (inactive) |
| Cc1cc(Nc2nc(SCc3ccc(C(=O)Nc4ccc(F)cc4N)cc3)nn3cccc23)n[nH]1 | 37.4% (inactive) |
| Oc1c(CCl)cc(Cl)cc1Cc1cc(Cl)cc(Cc2cc(Cl)cc(CCl)c2O)c1O | 26.1% (inactive) |
| COc1ccc(C2N(c3cc(OC)c(OC)c(OC)c3)C(=O)C2(F)F)cc1F (centres undefined) | 21.9% (inactive) |
| COc1cc2c(cc1OC)C(Sc1ccc(Cl)cc1)c1c(nc(N)c(C#N)c1N)O2 (centres undefined) | 30.8% (inactive) |
